PubChem BioAssay AID2112 (National Center for Advancing Translational Sciences (NCATS), 2009)
In all, about 240,000 compounds went through this assay and about 15 (0.006%) were called active. Calls follow the shape of the dose curve; as a rule, active = well fitted inhibition curve with a large enough effect; inconclusive = small, poorly fitted or top-dose-only effect, or effect the other way, or another doubt; inactive = no such curve, though single readings can be large or run the other way. Not all results are given here.

Target: Lysosomal alpha-glucosidase (Homo sapiens) (UniProt P10253)
Experiment: qHTS Assay for Inhibitors and Activators of Human alpha-Glucosidase From Spleen Homogenate;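 also: 0% = enzyme with vehicle and -100% = no enzyme basal signal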
Details: 4-MU-alpha-glucoside fluorescence; series mostly up to 79.9 µM; activity change, negative = inhibition: at the top concentration
Text: NIH Chemical Genomics Center [NCGC] NIH Molecular Libraries Probe Production Centers Network [MLPCN] MLPCN Grant: R03 MH084841-01 Assay Submitter (PI): Wei Zheng NCGC Assay Overview: Alpha-glucosidase is responsible for the hydrolysis of terminal, non-reducing 1,4-linked alpha-D-glucose residues, which releases alpha-D-glucose. It is a lysosomal hydrolase that is required for the degradation of a small percentage (1-3%) of cellular glycogen in humans. Deficiency of this enzyme results in glycogen-storage disease type II (GSDII), also referred to as Pompe disease, an autosomal recessive disorder. Structurally normal glycogen is accumulated in the lysosomes and cytoplasm in affected patients, primarily in muscle tissues. Excessive glycogen storage within lysosomes may interrupt normal functioning of other organelles and leads to cellular injury. In turn, this leads to enlargement and dysfunction of the entire organ involved (eg: cardiomyopathy and muscle weakness). It has been reported that the improper folding and trafficking of alpha-glucosidase resulting from genetic mutations may account for a significant number of Pompe patients. […] We optimized this alpha-glucosidase assay in 1536-well plate format for identification of novel small molecule inhibitors or activators with structures other than the sugar analogs in order to develop new pharmacological chaperones. In particular, this assay is directed towards discovering compounds active in a more natural setting, tissue homogenate, that may have been missed by screens of the purified enzyme under more stringent conditions.
NCGC Assay Protocol Summary: This is a fluorogenic enzyme assay with 4-methylumbelliferyl-alpha-D-glucopyranoside as the substrate and human spleen homogenate containing alpha-glucosidase as the enzyme preparation. Upon hydrolysis of this fluorogenic substrate, the resulting product, 4-methylumbelliferone (which excites at 365 nm and emits at 440 nm) can be detected by a fluorescence plate reader. Data were normalized to the controls for basal activity (without enzyme) and 100% activity (with enzyme). The AC50 values were determined from concentration-response data modeled with the standard Hill equation. Assay buffer: 50 mM citric acid (titrated with potassium phosphate to pH 5.0), 0.01% Tween-20 (pH 5.0 is an optimal condition for this enzyme assay) 1536-well assay protocol for the alpha-glucosidase from human spleen homogenate: (1) Add 2 ul/well spleen homogenate (1 ug) (2) Add 23 nL compounds in DMSO solution. The final titration was 0.5 nM to 58 uM. (3) Add 2 ul of substrate (1 mM final) (4) Incubate at 37 C for 40 min (5) Add 2 ul stop solution (1M NaOH and 1M Glycine mixture, pH 10) (6) Detect the assay plate in a ViewLux plate reader (PerkinElmer) with Ex=365 nm and Em=440nm. Keywords: Alpha-glucosidase, Pompe Disease, pharmacological chaperone, chaperone therapy, high throughput screening, alpha-glucosidase inhibitor, MLSMR, MLSCN, NIH Roadmap, qHTS and NCGC

Activity change, negative = inhibition, inactive:
O=c1cc(-c2ccc(O)cc2)oc2c([C@@H]3O[C@H](CO)[C@@H](O)[C@H](O)[C@H]3O)c(O)cc(O)c12 -3.5%, Cc1sc2ncnc(Sc3nc4ccccc4s3)c2c1C 0.103%, COc1ccc(C(CC(=O)c2ccccc2)S(=O)(=O)c2ccccc2)cc1 (stereo unspecified) -2.69%, O=C1NNC(c2ccccc2)=N/C1=C\c1ccc(Cl)cc1 -5.13%, CC(O)[C@@H](N)C(=O)O (stereo partly specified) -7.94%, Cc1ccc(-c2cn(S(=O)(=O)c3cccc([N+](=O)[O-])c3)nc2N)cc1 6.15%, ONC(=Nc1ccccc1)c1ccccc1Cl 1.48%, Cc1c(Br)ccc(NC(=O)COc2ccccc2C(N)=O)c1C -5.13%, O=C(NCCc1ccccc1)C1CCN(S(=O)(=O)c2ccc(Br)s2)CC1 -4.51%, C=CCn1c(SCC(=O)c2c(N)n(C)c(=O)n(C)c2=O)nc2sc(CC)cc2c1=O -7.65%, C=CCOC(=O)C(=C)C -4.26%, Cc1ccc(SCC(CC(C)C)N2CCN(CCc3ccccc3)CCC2=O)cc1 (stereo unspecified) -4.74%, Cc1nc(=O)c(-c2ccccc2)c(C)n1-c1ccc(Br)cc1 7.69%, Cc1cc(OCCCC(=O)NCCN2C(=O)S/C(=C\c3cccnc3)C2=O)ccc1Cl -3%, Fc1ccc(Cl)cc1-c1nc(Nc2ccncc2)c2nccnc2n1 -5.39%, CCOC(=O)c1sc(C)c2c1NC(C)(c1cccc3ccccc13)NC2=O (stereo unspecified) -10.3%, COc1ccc2c(c1)c(=O)c(C(=O)c1ccc(Cl)cc1)cn2CC(=O)Nc1ccc(F)cc1 -1.59%, CCOCCOC(=O)C(C)Oc1ccc(Oc2ncc(C(F)(F)F)cc2Cl)cc1 (stereo unspecified) -18.4%, S=c1ccc2ccccc2[nH]1 -2.88%, C=CCC(C(=O)c1ccccc1)[N+](C)(C)CC=C (stereo unspecified) 9.7%, O=c1[nH]oc(O)c1-c1ncc(C(F)(F)F)cc1Cl -2.21%, Cc1cc2ccccn2c1C(=O)c1cccc(S(=O)(=O)N2CCOCC2)c1 3.4%, CC(=O)NNC(=O)c1csc(Cc2c(Cl)sc3ccc(Cl)cc23)n1 0.106%, CCCCc1nn(-c2ccccc2C(F)(F)F)c(=O)n1Cc1ccc(-c2ccccc2S(=O)(=O)NC(=O)c2sccc2C)cc1 -2.88%, COC(=O)c1sc(-c2ccc(C(C)(C)C)cc2)cc1NC(=O)/C=C/C(=O)O -12.5%, CNC(=O)[C@]1(C(F)(F)F)C[C@H](CCc2ccccc2)CCCO1 0.869%, C[C@@H]1O[C@@H](OC[C@H]2O[C@@H](Oc3cc(O)c4c(c3)O[C@H](c3ccc(O)c(O)c3)CC4=O)[C@H](O)[C@@H](O)[C@@H]2O)[C@H](O)[C@H](O)[C@H]1O -6.97%, O=C1C[C@@H](c2ccc3ccccc3c2)N1S(=O)(=O)c1ccccc1[N+](=O)[O-] 4.03%, O=C(Nc1cc(C(=O)Nc2ccc(S(=O)(=O)O)cc2)cc(C(=O)Nc2ccc(S(=O)(=O)O)cc2)c1)Nc1cc(C(=O)Nc2ccc(S(=O)(=O)O)cc2)cc(C(=O)Nc2ccc(S(=O)(=O)O)cc2)c1 -9.55%, O=c1[nH]c(CN2CCN(S(=O)(=O)c3ccc4c(c3)OCCO4)CC2)nc2sc3c(c12)CCCC3 -15.2%, CC(Oc1ccc(Br)cc1Br)C(=O)NC1CCCC1 (stereo unspecified) -1.67%, O=C(O)C1CC=CC2CCN(C3CCCCC3)C(=O)C21 (stereo unspecified) 0.181%, COc1ccc(Br)cc1C1C2C=CCC(C)C2C(=O)N1Cc1ccccc1 (stereo unspecified) -1.05%, CCCCC/C=C\C/C=C\CCCCCCCCCC(N)=O 6.05%, CCCCN(CC)C(=O)c1ccccc1Oc1ccccc1 -0.108%, O=C(COc1ccc(/C=N/NS(=O)(=O)c2ccccc2)cc1)NCCc1ccccc1 -1.54%, Oc1ccc(N2CCN(C(=S)NCc3ccccc3)CC2)cc1 5.73%, COc1ccc(C[C@H](C(=O)O)N2C(=O)c3ccc(C(=O)O)cc3C2=O)cc1 6.17%, CCNc1nc(NC(C)C)nc(N2CC(=O)N(CC(=O)OCC)C2=N)n1 4.96%, Cc1cc2oc(C(=O)Nc3c(C)n(C)n(-c4ccccc4)c3=O)c(C)c2cc1Cl 2.59%, CC1(C)Cc2nc3sc4c(SCC(=O)NC(c5ccccc5)c5ccccc5)ncnc4c3cc2CO1 0.724%, FC(F)(F)c1nc(-c2ccccc2)ncc1-c1nnnn1-c1ccccc1 -4.01%, CCCCNc1ccc(C(=O)Nc2cccc(C)n2)cc1[N+](=O)[O-] -0.299%, COc1cc(NS(=O)(=O)c2ccc3ccccc3c2)c2ncccc2c1 -1.54%, CC/C(=N\NC(=O)c1ccccc1Cl)c1ccc(Br)s1 -2.79%, Cc1noc(C)c1-c1ccc2ncnc(NC(C)c3ccco3)c2c1 (stereo unspecified) 2.91%, CN(C)CCc1c[nH]c2ccc(Cn3cncn3)cc12 -4.52%, CC1CCC(C(C)C)C(=O)/C1=C\c1ccc(NC(=O)CCC(=O)O)cc1 (stereo unspecified) -3.03%, O=c1[nH]c2cccnc2n(CCNc2ncc(C(F)(F)F)cc2Cl)c1=O -8.68%, NC1CCN(O)C1=O (stereo unspecified) -4.38%, C=C1CCN(C(CC(C)C)C(=O)N2CCOCC2)S(=O)(=O)c2ccccc21 (stereo unspecified) -3.94%, CCN(CC)/[N+]([O-])=N/Oc1cc(O/[N+]([O-])=N/N2CCCC2CO)c([N+](=O)[O-])cc1[N+](=O)[O-] (stereo unspecified) 13.4%, Cc1cccc([C@H]2[C@@H]3C=CC[C@@H](C)[C@@H]3C(=O)N2Cc2ccccc2)c1 5.28% [at 119 µM], CCOC(=O)C1=C(C)c2ccccc2OC1C(=O)OCC (stereo unspecified) -1.48% [at 119 µM], O=C(O)CCn1c(O)c(C=C2N=c3ccccc3=N2)sc1=S 5.64%, COc1cc(OC)c2c(c1C(CCN1CCCCC1)c1ccc(N(C)C)cc1)OC(=O)CC2c1ccc(N(C)C)cc1 (stereo unspecified) -1.04%, O=C1CN(Cc2ccccc2)S(=O)(=O)c2ccccc21 4.09%, Cc1cc(=O)oc2cc(NC(=O)C3CC(=O)N(Cc4ccccc4)C3)ccc12 (stereo unspecified) -3.26%, Cc1c(CN2CCC(CO)(CCOc3ccccc3)CC2)[nH]c2ccc(Cl)cc12 -2.21%, CC(C)=CCN1CCC2(CCc3ccccc32)CC1 2.89%, CC(CNc1ccc([N+](=O)[O-])cc1)NC(=O)c1ccccc1Br (stereo unspecified) -6.77%, CC1CCN(S(=O)(=O)c2ccc3ncn(CC(=O)N(C)C4CCCCC4)c(=O)c3c2)CC1 -4.28%, OC(COCC1COc2ccccc2O1)CN1CCN(c2ccc(F)cc2)CC1 (stereo unspecified) -10.7%, C=C(C)C(=O)c1ccc(F)cc1 6.52%, CC[C@H](C)[C@H](NC(=O)[C@@H](N)CCC(=O)O)C(=O)N[C@@H](CC(C)C)C(=O)N[C@@H](CC(=O)O)C(=O)N[C@H](C(=O)N1CCC[C@H]1C(=O)N[C@@H](CO)C(=O)N[C@H](C(=O)O)[C@@H](C)O)C(C)C 5.13%, H-EHIPA-OH 3.99%, O=C(NCCCCc1ccccc1)C1CC(c2ccc([N+](=O)[O-])cc2)=NO1 (stereo unspecified) 3.76%, COc1ccccc1-c1nnc(NC(=O)c2ccc3ncsc3c2)o1 2.72%, CN1CCN(c2cc3c(cc2F)c(=O)c(C(=O)O)cn3CCF)CC1 2.34%, CCOC(OCC)OCC -1.22%, Oc1ccc(-c2c(-c3ccccc3)nn3c(C(F)(F)F)cc(C(F)(F)F)nc23)cc1 3.91%, O=C(NCCCNc1ccc([N+](=O)[O-])cc1Cl)c1ccccc1F -9.07%, COCCCNC(=S)N1CCCC(c2nc3cc(C)c(C)cc3[nH]2)C1 (stereo unspecified) -4.36%, Brc1ccc2ncnc(NCc3cccnc3)c2c1 7.88%, CCCC1=Nc2cc(C(=O)NCc3ccco3)ccc2Sc2ccccc21 -5.63%, CCOC(=O)c1c(C)n(C)c2ccc(OC)c(NS(=O)(=O)CC)c12 -20%, C/C=C(\C)C(=O)NCCN1C2=NC[C@H](Cc3ccc(O)cc3)N2C[C@@H]1Cc1ccc(OC)cc1 2.08%, COc1ccc(C2=Nn3c(nnc3-c3ccccc3O)SC2)cc1 -1.69%, Cn1ccc(=NC=C(C#N)C#N)c2ccccc21 -4.74%, COc1ccc(C2=NN(C(=O)c3cccnc3)C(c3ccccc3)C2)cc1 (stereo unspecified) -4.5%, Cc1cc(N(C)C)nc(Cl)n1 2.22%, O=C(CSc1cccc[n+]1[O-])c1ccc(-c2ccccc2)cc1 -7.13%, COc1cccc(CC2(CO)CCN(Cc3cnc(-c4cccc(C)c4)nc3)CC2)c1 3.73%, O=C(Nc1ccccc1F)c1ccccc1-c1ccc(C(F)(F)F)cc1 -4.73%, O=[N+]([O-])c1ccccc1SNc1ccccn1 0.477%, N#Cc1cccc(CS(=O)(=O)c2nnnn2-c2cc(C(F)(F)F)cc(C(F)(F)F)c2)c1 2.12%, FC(F)(F)c1cccc(-c2cc3ccccc3nc2N2CCCC2)c1 -3.49%, O=C(Nc1ccc(Cl)cc1)/C(=C1\CCCN1)[N+](=O)[O-] 0.902%, Cc1noc(C)c1-c1ccc2ncnc(NCc3ccc4[nH]ccc4c3)c2c1 10.6%, COc1ccc(Cl)cc1NC(=O)COC(=O)C(CC(C)C)N1C(=O)C2CC=CCC2C1=O (stereo unspecified) 1.56%, O=C(CCl)Nc1cccc(CP(=O)(c2ccccc2)c2ccccc2)c1 5.31%, Cc1ccc(CNC(=O)C2(C(F)(F)F)C/C(=C\Cc3ccccc3)CCCO2)o1 (stereo unspecified) 0.641%, CCCN1CCC(=O)N(C(CSc2ccc(C)cc2)Cc2ccccc2)CC1 (stereo unspecified) -7.66%, COC(=O)Cn1cc(/C=C/[N+](=O)[O-])c2ccccc21 3.39%, O=C(NCc1ccccn1)[C@]1(C(F)(F)F)C[C@H](CCc2ccccc2)CCCO1 -5.69%, CC(C)[C@@H]1NC(=O)[C@H](Cc2ccccc2)NC(=O)[C@@H](CC(=O)O)NC(=O)CNC(=O)[C@H](CCCNC(=N)N)NC1=O 5.67%, COC(=O)[C@@]1(Cc2ccc(OC)cc2)[C@H]2c3cc(C(=O)N4CCCC4)n(Cc4ccc(OC(F)(F)F)cc4)c3C[C@H]2CN1C(=O)c1ccccc1 6.25%, COc1ccc(C2/C=C\CN(Cc3ccco3)C(C)C(=O)N2Cc2ccc(F)cc2)cc1 (stereo unspecified) 2.13%, COc1cc2c(cc1OC)C(/C=C/c1ccco1)=NCC2 1.23%

outcome, inactive:
OCCC(O)CO (stereo unspecified), CN1CCN2c3ccccc3Cc3ccccc3[C@@H]2C1
